The structures appear in SMILES notation. The panel holds about 83,000 compounds, 20% with a hit somewhere; the sample as a whole holds those more often.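 For each line, cells grew in 96-well plates with the test compound present at a single concentration for 48 hours.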 A number with no mark means an inactive call. Calls of active or inactive are those of the source. The calls were made as follows: active = growth percent below 10; inactive = the rest.

Test systems include DU-145 prostate; K-562 leukemia; MALME-3M melanoma; MDA-MB-231 breast; RXF 393 renal; SF-268 CNS; SF-295 CNS; SF-539 CNS; UACC-257 melanoma; M14 melanoma; HCT-15 colon; HT29 colon; SNB-75 CNS; SNB-19 CNS; U251 CNS; PC-3 prostate; SK-MEL-5 melanoma; UACC-62 melanoma; LOX IMVI melanoma; SK-MEL-28 melanoma.
What all share (assay): NCI-60 one-dose screen, 48 h (100 = growth as untreated, 0 = no growth, -100 = all killed)
What all share (details): 10 µM unless noted

Regarding `Fc1ccc2[nH]cc(-c3nonc3-c3c[nH]c4ccc(Br)cc34)c2c1`, the growth is 42% in the experiment on DU-145 prostate; 4.21% (active) in the experiment on K-562 leukemia; 21.2% in the experiment on MALME-3M melanoma; -20.2% (active) in the experiment on MDA-MB-231 breast; 77.3% with RXF 393 renal; 38.2% in the experiment with SF-268 CNS. In addition, the growth with SF-295 CNS was 9.73% (active); with SF-539 CNS, 16.7%; with UACC-257 melanoma, 42.7%; with M14 melanoma, -5.26% (active); with HCT-15 colon it was 9.29% (active); in the experiment on HT29 colon, -51.8% (active). In addition, the growth in the experiment with SNB-75 CNS is 33.7%; with SNB-19 CNS, 35.8%; in the experiment with U251 CNS, 13.6%; with PC-3 prostate, 26.7%; in the experiment with SK-MEL-5 melanoma, 49.8%; with UACC-62 melanoma it was 28%. The results for the growth in the experiment on LOX IMVI melanoma and with SK-MEL-28 melanoma were -53.9% (active) and 61.8%, respectively.
On to `Cn1ccc2c3c(ccc21)CC3=O`, for which the growth with DU-145 prostate is 120%; with K-562 leukemia it was 111%; in the experiment with MALME-3M melanoma, 121%; in the experiment on MDA-MB-231 breast, 103%; in the experiment on RXF 393 renal it was 115%; in the experiment with SF-268 CNS, 110%. Further, the growth with SF-295 CNS was 112%; in the experiment on SF-539 CNS, 126%; with UACC-257 melanoma it was 114%; in the experiment with M14 melanoma, 107%; in the experiment with HCT-15 colon, 105%; in the experiment with HT29 colon it was 116%. Besides, the growth in the experiment with SNB-75 CNS is 97.7%; with SNB-19 CNS, 105%; in the experiment with U251 CNS it was 111%; in the experiment on PC-3 prostate, 110%; in the experiment with SK-MEL-5 melanoma it was 115%; with UACC-62 melanoma, 99.1%. Further, the growth in the experiment on LOX IMVI melanoma is 119%; in the experiment with SK-MEL-28 melanoma, 112%.
Regarding `CC1=NN(c2nc(SCC(=O)Nc3nc4ccc(C)cc4s3)nc(-c3ccccc3)c2C#N)C(=O)C1`, the growth in the experiment on DU-145 prostate is 113%; in the experiment on K-562 leukemia it was 94.7%; with MALME-3M melanoma, 101%; in the experiment with MDA-MB-231 breast it was 106%; with RXF 393 renal it was 94.9%; in the experiment on SF-268 CNS, 97.2%. For the same compound, the growth is 103% in the experiment with SF-295 CNS; 90.3% in the experiment with SF-539 CNS; 113% in the experiment on UACC-257 melanoma; 109% in the experiment on M14 melanoma; 105% in the experiment with HCT-15 colon; 104% with HT29 colon. The growth in the experiment on SNB-75 CNS is 75.4%; with SNB-19 CNS, 97.3%; in the experiment on U251 CNS, 102%; with PC-3 prostate, 97.1%; with SK-MEL-5 melanoma, 100%; in the experiment on UACC-62 melanoma, 94.3%. Moreover, the values for the growth in the experiment on LOX IMVI melanoma and in the experiment with SK-MEL-28 melanoma were 101% and 105%, respectively.
Consider `O=C1/C(=C/c2ccc(Cl)cc2)COc2ccc(O)cc21`, for which the growth with DU-145 prostate was 89.7%; in the experiment on K-562 leukemia, 2.41% (active); in the experiment with MALME-3M melanoma it was 94.9%; in the experiment with MDA-MB-231 breast it was 86%; in the experiment with RXF 393 renal, 97.9%; with SF-268 CNS it was 79.3%. Also, the growth in the experiment with SF-295 CNS is 101%; with SF-539 CNS, 88.1%; with UACC-257 melanoma it was 104%; in the experiment with M14 melanoma, 86%; in the experiment with HCT-15 colon it was 29.3%; in the experiment on HT29 colon it was 15.3%. In addition, the growth in the experiment on SNB-75 CNS is 84.5%; with SNB-19 CNS, 82.1%; in the experiment with U251 CNS, 44.9%; with PC-3 prostate, 69.8%; in the experiment with SK-MEL-5 melanoma, 96.8%; with UACC-62 melanoma it was 78.1%. Moreover, the growth is -42.6% (active) in the experiment with LOX IMVI melanoma and 96.8% with SK-MEL-28 melanoma.
Take `O=C1c2ccc3c4ccc5c6c(ccc(c7ccc(c2c37)C(=O)N1CCC[P+](c1ccccc1)(c1ccccc1)c1ccccc1)c64)C(=O)N(CCC[P+](c1ccccc1)(c1ccccc1)c1ccccc1)C5=O`: the growth in the experiment with DU-145 prostate was 40.8%; in the experiment on K-562 leukemia, 16.4%; in the experiment with MALME-3M melanoma, -27.8% (active); in the experiment with MDA-MB-231 breast, 59.6%; with RXF 393 renal, 95%; with SF-268 CNS it was 57.6%. Besides, the growth in the experiment on SF-295 CNS is 42.5%; in the experiment with SF-539 CNS, 47.4%; in the experiment with UACC-257 melanoma, 21.5%; in the experiment with M14 melanoma, 18.8%; in the experiment with HCT-15 colon, 67.9%; in the experiment with HT29 colon, 26.4%. The growth was 131% in the experiment on SNB-75 CNS; 42.4% in the experiment on SNB-19 CNS; 22.3% in the experiment on U251 CNS; 56.1% in the experiment with PC-3 prostate; 18.5% in the experiment on SK-MEL-5 melanoma; 54.5% in the experiment on UACC-62 melanoma. Besides, the growth in the experiment with LOX IMVI melanoma is 17%; with SK-MEL-28 melanoma, 15.2%.
For `CCN(CC)CCCN1C(=O)c2c(c(C)c3c(oc4cc(O)ccc43)c2C)C1=O`, the growth in the experiment with DU-145 prostate was -61.7% (active); in the experiment with K-562 leukemia, -14.4% (active); in the experiment with MALME-3M melanoma, -80.4% (active); in the experiment on MDA-MB-231 breast, -80.3% (active); with RXF 393 renal it was 75.7%; with SF-268 CNS, -41.4% (active). The growth is 110% with SF-295 CNS; 96.4% in the experiment with SF-539 CNS; 94.5% with UACC-257 melanoma; -88.8% (active) in the experiment with M14 melanoma; -79.2% (active) in the experiment on HCT-15 colon; -61.8% (active) in the experiment on HT29 colon. Moreover, the growth is 124% in the experiment with SNB-75 CNS; -82.8% (active) in the experiment with SNB-19 CNS; -88.8% (active) with U251 CNS; -67.5% (active) in the experiment on PC-3 prostate; -97.7% (active) in the experiment with SK-MEL-5 melanoma; 95.2% in the experiment on UACC-62 melanoma. Besides, the growth in the experiment on LOX IMVI melanoma is -93.5% (active); in the experiment on SK-MEL-28 melanoma it was -85.1% (active).
On to `COc1ccc(/C=N/C2=C(C#N)C(c3cccc(Cl)c3)c3c(ccc4ccccc34)O2)cc1` (stereo not given), for which the growth in the experiment on DU-145 prostate was 55.7%; in the experiment with K-562 leukemia it was 11.1%; with MALME-3M melanoma it was 44.5%; in the experiment with MDA-MB-231 breast it was 38%; in the experiment on RXF 393 renal, 26.5%; in the experiment with SF-268 CNS, 45.9%. Moreover, the growth was 21.8% in the experiment with SF-295 CNS; 7.29% (active) in the experiment on SF-539 CNS; 62.6% with UACC-257 melanoma; 15.6% in the experiment on M14 melanoma; 16.7% in the experiment with HCT-15 colon; 10.3% in the experiment on HT29 colon. Besides, the growth with SNB-75 CNS is -30.1% (active); with SNB-19 CNS, 26.8%; in the experiment on U251 CNS, 25.6%; with PC-3 prostate it was 23.8%; in the experiment on SK-MEL-5 melanoma, 31.3%; in the experiment with UACC-62 melanoma it was 36.3%. The figures for the growth in the experiment with LOX IMVI melanoma and in the experiment with SK-MEL-28 melanoma were 26.7% and 70.1%, respectively.

These data come from PubChem BioAssay (NCI).
